Test results: PubChem BioAssay AID460 (PCMD, 2006)
Out of some 58,000 compounds screened, about 100 (0.17%) were called active. No stated cut-off is given here; in the data, active means inhibition above about 45%; inactive means the rest. The sample as a whole holds a higher share of actives than the screen did.

Target: Procathepsin L (Homo sapiens) (UniProt P07711)
Assay: blockers of CTSL protease activity – biochemical (AID 460);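 further: 0% = enzyme with no compound and 100% = no enzyme blank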
Conditions: purified cathepsin L, fluorogenic substrate, fluorescence; active compounds read high;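 tested at 10 µM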

Procathepsin L (Homo sapiens), sequence (P07711 114-288 limits assumed): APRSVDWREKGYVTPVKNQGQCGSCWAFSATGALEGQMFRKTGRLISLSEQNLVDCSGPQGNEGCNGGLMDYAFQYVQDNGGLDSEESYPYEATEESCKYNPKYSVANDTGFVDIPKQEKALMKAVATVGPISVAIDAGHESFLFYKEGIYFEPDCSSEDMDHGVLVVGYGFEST
Procathepsin L (Homo sapiens), sequence (P07711 292-333 limits assumed): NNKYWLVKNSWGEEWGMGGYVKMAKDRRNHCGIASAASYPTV

inhibition, inactive:
COc1ccc(NC2CC(=O)N(C)C2=O)cc1 (stereo unspecified) 4.64%
CCn1c(SCC(=O)Nc2nc3ccc(OC)cc3s2)nnc1-c1ccoc1C 19.9%
Cc1nc2ccc(NC(=O)N3CCC(c4ccccc4)C3)cc2nc1C (stereo unspecified) -130%
COc1ccc(CCNC(=O)CSc2nnc(CNC(=O)c3cccs3)o2)cc1OC 3.37%
O=C(CS(=O)(=O)c1cn(Cc2cccc(F)c2)c2ccccc12)N1CCCCC1 17.3%
CCn1c(-c2cc(OC)ccc2OC)csc1=Nc1c(C)n(C)n(-c2ccccc2)c1=O -2.42%
CN(C(=O)c1ccno1)c1nnc(-c2cccnc2)s1 -4.38%
CCOc1ccc(C(=O)Nc2ccncc2)cc1 21.4%
C=CCn1c2ccccc2c2nnc(SC(CC)C(=O)Nc3nc(C)c(C(=O)OCC)s3)nc21 (stereo unspecified) -6.76%
CCOC(=O)N1CCN(C(=O)CN(C2CCCCC2)S(C)(=O)=O)CC1 -8.17%
O=C(c1ccc2c(c1)N(Cc1ccc(F)cc1)C(=O)CS2)N1CCOCC1 -0.56%
CC(C)(C)c1cc(CN2CCN(CCC#N)CC2)cc(C(C)(C)C)c1O 4.94%
CC(C)c1ccc(OCC(O)Cn2cnc3ccccc32)cc1 (stereo unspecified) -5.57%
COC(=O)C1C(=O)CC(C)(O)C(C(=O)OC)C1c1ccc2c(c1)OCO2 (stereo unspecified) 11.2%
N#Cc1c(NC(=O)CCCN2C(=O)c3ccccc3C2=O)oc(-c2ccccc2)c1-c1ccccc1 4.96%
CCCOC(=O)CC1C(=O)NCCN1Cc1ccc(F)cc1 (stereo unspecified) -5.6%
Cn1c(=O)c(C(=O)Nc2ncccn2)c(O)c2ccccc21 -15.3%
Cc1cccn2c(=O)c3cc(C#N)c(=O)n(CCCN4CCOCC4)c3nc12 -56.6%
O=C(CCN1C(=O)C2C3C=CC(C3)C2C1=O)Nc1ccccc1F (stereo unspecified) -4.07%
CCOC(=O)c1ccc(NC(=O)CSc2nnc(COc3ccccc3OC)n2C)cc1 -5.46%
CCOC(=O)C1(C(F)(F)F)N=C(N(C)C)OC(N(C)C)=N1 -0.15%
Cc1cc(C)c(C(=O)CN2C(=O)CCC2=O)cc1C 5.02%
COCCNC(=O)C(C#N)c1nc2ccccc2nc1N1CCN(Cc2ccc3c(c2)OCO3)CC1 (stereo unspecified) -9.53%
CC1CCc2c(sc3c2C2=NS(=O)(=O)CCN2C=N3)C1 (stereo unspecified) 0.12%
COc1ccc(OC)c2c(N)c(C#N)c(C(F)(F)C(F)(F)F)nc12 -8.11%

inhibition, active:
Clc1ccccc1CSc1nnc(-c2ccco2)c(-c2ccco2)n1 49.7%
